Activity calls are given as the source filed them. How the source made its calls: active means hit-call score of the fitted dose curve at least 0.9, where 1 is the maximum; inactive means score below 0.9.

The results in this text go back to PubChem BioAssay (EPA / NIEHS).

The nature of assay [1]: BSK_LPS_PGE2: BioMAP Diversity Plus: LPS Assay for Prostaglandin E2 (PGE2) Biomarker Activity (AID 2283082). The note with it: primary human HUVEC with PBMC; actives raise or lower the signal. The method in brief:
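Primary human endothelial cells and blood mononuclear cells, co-cultured with LPS, receive test chemical; PGE2 ELISA follows at 24 h, with SRB-stained parallel cultures flagging cytotoxicity.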

Read-out in assay [2]: Macrophage colony-stimulating factor (MCSF), CSF1 (gene 1435)
In words: BSK_LPS_MCSF: BioMAP Diversity Plus: LPS Assay for Macrophage colony-stimulating factor (MCSF) Biomarker Activity (AID 2283083). The note with it: primary human HUVEC with PBMC; actives raise or lower the signal. In short, it runs like this: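 Bidirectional fitting against DMSO was applied to M-CSF levels read by ELISA at 24 h post-dose. The system pairs human umbilical vein endothelium with peripheral blood mononuclear cells; parallel SRB staining tracked cytotoxicity.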

Read-out in assay [3]: Tissue Factor, F3 (gene 2152)
The assay is described as follows: BSK_LPS_TissueFactor: BioMAP Diversity Plus: LPS Assay for Tissue Factor Biomarker Activity (AID 2283084). The note with it: primary human HUVEC with PBMC; actives raise or lower the signal. In short, it runs like this:
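Compound was added to an endothelial cell/PBMC co-culture, and after 24 h tissue factor (CD142) was read by ELISA. Gain or loss of signal was fitted against a DMSO baseline, and parallel SRB staining (560 nm) tracked overt cytotoxicity.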

Read-out in assay [4]: Tumor necrosis factor (Homo sapiens) (UniProt P01375)
The assay is described as follows: BSK_LPS_TNFa: BioMAP Diversity Plus: LPS Assay for Tumour Necrosis Factor alpha (TNFa) Biomarker Activity (AID 2283085).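 On AC50: TNFa protein level quantified by ELISA in the co-culture.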 The note with it: primary human HUVEC with PBMC; actives raise or lower the signal. In short, it runs like this: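 ELISA-based TNFa endpoint in a human endothelial–PBMC co-culture sampled 24 h post-exposure. Curves were fitted in both directions using DMSO as baseline of activity.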

Read-out in assay [5]: Vascular cell adhesion molecule 1 (VCAM1), VCAM1 (gene 7412)
The assay is described as follows: BSK_LPS_VCAM1: BioMAP Diversity Plus: LPS Assay for Vascular cell adhesion molecule 1 (VCAM1) Biomarker Activity (AID 2283086). The note with it: primary human HUVEC with PBMC; actives raise or lower the signal. In short, it runs like this: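 Measured by ELISA: VCAM-1 in LPS-activated HUVEC/PBMC co-cultures 24 h after treatment. Values reflect bidirectional fitting with DMSO as baseline.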

Read-out in the next assay: CD38, CD38 (gene 952)
In words: BSK_SAg_CD38: BioMAP Diversity Plus: SAg Assay for CD38 Biomarker Activity (AID 2283087). The note with it: primary human HUVEC with PBMC; actives raise or lower the signal. The method in brief: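 Measures CD38 on a human endothelial/PBMC co-culture driven by SEB and TSST-1, 24 h after compound exposure, using ELISA with fluorescence detection; DMSO defines baseline for bidirectional curve fitting.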

Read-out in a further assay: CD40, CD40 (gene 958)
In words: BSK_SAg_CD40: BioMAP Diversity Plus: SAg Assay for CD40 Biomarker Activity (AID 2283088). The note with it: primary human HUVEC with PBMC; actives raise or lower the signal. The method in brief:
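CD40 is measured by fluorescence ELISA in an endothelial/PBMC primary human co-culture at 24 h post-dose. Fitting is bidirectional, DMSO baseline. Parallel SRB staining (560 nm) flags cytotoxicity.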

Read-out in another assay: CD69, CD69 (gene 969)
In words: BSK_SAg_CD69: BioMAP Diversity Plus: SAg Assay for CD69 Biomarker Activity (AID 2283089).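 On AC50: cell surface CD69 protein quantified by ELISA with fluorescence detection.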 The note with it: primary human HUVEC with PBMC; actives raise or lower the signal. The method in brief: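 Endothelial/PBMC co-culture; chemical added; 24 h incubation; CD69 ELISA with fluorescence detection; bidirectional fit vs DMSO.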

Read-out in assay [6]: Monocyte Chemoattractant Protein-1 (MCP1), CCL2 (gene 6347)
In words: BSK_SAg_MCP1: BioMAP Diversity Plus: SAg Assay for Monocyte Chemoattractant Protein-1 (MCP1) Biomarker Activity (AID 2283090). The note with it: primary human HUVEC with PBMC; actives raise or lower the signal. In short, it runs like this:
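Values derive from bidirectional fitting of ELISA-measured MCP1 against DMSO controls. Readings were taken 24 h after dosing human vascular endothelial cells co-cultured with peripheral blood mononuclear cells under superantigen stimulation.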

Read-out in assay [7]: Monokine induced gamma interferon (MIG), CXCL9 (gene 4283)
The assay is described as follows: BSK_SAg_MIG: BioMAP Diversity Plus: SAg Assay for Monokine induced gamma interferon (MIG) Biomarker Activity (AID 2283092). The note with it: primary human HUVEC with PBMC; actives raise or lower the signal. The method in brief: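 Measures CXCL9 protein by ELISA in a human vascular primary-cell co-culture (umbilical vein endothelium with PBMC) 24 h after chemical addition. Activity is scored up or down from the DMSO control.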

The nature of assay [8]: BSK_SAg_PBMCCytotoxicity: PBMC Cytotoxicity Assessment in the BioMAP Diversity Plus: SAg Assay (AID 2283093).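 Further: PBMC viability measured as Alamar Blue reduction fluorescence at 546/580 nm; fitted both ways against DMSO so a hit may be loss or gain of signal.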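 On AC50: PBMC superantigen activated with SEB plus TSST-1 one hour after compound addition.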 The note with it: primary human HUVEC with PBMC. In short, it runs like this:
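Alamar Blue reduction (6 h, 546/580 nm) reports PBMC cytotoxicity after 90 h superantigen activation (SEB, TSST-1; 20 ng/mL final each) with 1 h compound pre-treatment. Gain or loss of signal fitted versus DMSO.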

Read-out in assay [9]: Interleukin-8 (IL8), CXCL8 (gene 3576)
In words: BSK_SAg_IL8: BioMAP Diversity Plus: SAg Assay for Interleukin-8 (IL8) Biomarker Activity (AID 2283094). The note with it: primary human HUVEC with PBMC; actives raise or lower the signal. In short, it runs like this:
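Primary human endothelial cells with PBMC, exposed 24 h; IL-8 determined by ELISA, analysed bidirectionally relative to DMSO.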

The nature of assay [10]: BSK_SAg_Proliferation: Cell Proliferation Assessment in the BioMAP Diversity Plus: SAg Assay (AID 2283095).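 Further: relative cell number as total protein by SRB absorbance in sub-confluent culture.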 The note with it: primary human HUVEC with PBMC. In short, it runs like this:
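A human primary co-culture of umbilical vein endothelium and blood mononuclear cells receives compound; relative cell number is quantified at 96 h by SRB staining and 560 nm absorbance, with DMSO-referenced bidirectional curve fitting.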

Assay [11] in a line: BSK_SAg_SRB: Viability Assessment in the BioMAP Diversity Plus: SAg Assay (AID 2283096).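 Further: cells read one day after compound addition; hits may be either gain or loss of signal compared with DMSO.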 The note with it: primary human HUVEC with PBMC. The method in brief: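 This overt-cytotoxicity endpoint quantifies protein in human endothelial/PBMC co-cultures at 24 h using SRB absorbance (560 nm) after trichloroacetic acid fixation. Values reflect signal change from the DMSO negative control, fitted bidirectionally.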

Read-out in assay [12]: E-selectin (Homo sapiens) (UniProt P16581)
The assay is described as follows: BSK_SAg_Eselectin: BioMAP Diversity Plus: SAg Assay for Eselectin Biomarker Activity (AID 2283091). The note with it: primary human HUVEC with PBMC; actives raise or lower the signal. The method in brief: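 Cell-surface E-selectin is read by ELISA at 24 h in the SAg co-culture of HUVEC and PBMC. Curves are fitted in both directions relative to DMSO. Parallel SRB total-protein staining tracks overt toxicity.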

Sequence of E-selectin (Homo sapiens) (P16581 whole entry, looked up): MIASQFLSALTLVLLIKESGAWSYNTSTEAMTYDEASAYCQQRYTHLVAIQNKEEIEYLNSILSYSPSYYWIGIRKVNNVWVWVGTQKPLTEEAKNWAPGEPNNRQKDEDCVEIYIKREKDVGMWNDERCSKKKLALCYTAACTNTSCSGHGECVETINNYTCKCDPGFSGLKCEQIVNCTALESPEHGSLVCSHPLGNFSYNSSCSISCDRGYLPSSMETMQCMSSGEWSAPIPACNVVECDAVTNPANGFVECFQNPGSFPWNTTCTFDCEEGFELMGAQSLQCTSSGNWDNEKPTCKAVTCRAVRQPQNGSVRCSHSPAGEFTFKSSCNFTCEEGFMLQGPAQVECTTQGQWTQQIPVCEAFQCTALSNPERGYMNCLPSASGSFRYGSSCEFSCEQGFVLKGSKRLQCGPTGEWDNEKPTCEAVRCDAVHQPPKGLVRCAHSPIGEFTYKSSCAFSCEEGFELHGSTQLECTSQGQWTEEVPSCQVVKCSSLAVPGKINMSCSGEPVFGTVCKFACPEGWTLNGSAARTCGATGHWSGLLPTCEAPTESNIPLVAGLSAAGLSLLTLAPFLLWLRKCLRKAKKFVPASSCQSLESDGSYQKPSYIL
Sequence of Tumor necrosis factor (Homo sapiens) (P01375 whole entry, looked up): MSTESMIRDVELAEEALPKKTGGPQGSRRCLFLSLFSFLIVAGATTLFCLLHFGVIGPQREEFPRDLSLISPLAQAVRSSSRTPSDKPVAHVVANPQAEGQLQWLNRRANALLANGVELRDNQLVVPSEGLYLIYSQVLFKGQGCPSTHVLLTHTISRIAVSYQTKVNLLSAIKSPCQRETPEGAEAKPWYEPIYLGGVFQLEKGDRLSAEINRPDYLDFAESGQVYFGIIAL

The AC50 is the concentration at which the activity in the assay is half-maximal. With `CC[C@H](C)C(=O)O[C@H]1C[C@@H](C)C=C2C=C[C@H](C)[C@H](CC[C@@H]3C[C@@H](O)CC(=O)O3)[C@H]21`, the result in assay [1], in [3] and in assay [7] was inactive. The AC50 in [2] is 34 µM (active); in assay [4], 33.5 µM (active); in assay [5], 30.8 µM (active); with CD38, CD38 (gene 952), 29.8 µM (active); in the assay with CD40, CD40 (gene 958) it was 12.5 µM (active); with CD69, CD69 (gene 969) it was 13.8 µM (active). The AC50 in [6] was 33.7 µM (active); in assay [8], 21.7 µM (active); in assay [9], 0.147 µM (active); in [10] it was 4.5 µM (active); in [11], 3.95 µM (active).
On to `CNS(=O)(=O)c1cc(C(=O)N2CCC(CCN3C4CCC3CC(n3c(C)nc5ccccc53)C4)(c3cccc(F)c3)CC2)c(Cl)cc1F` (configuration not stated), for which the outcome in [1], in [3], in assay [4], in [12] and in [7] was inactive. Also, the AC50 was 18.3 µM (active) in assay [2]; 5.99 µM (active) in assay [5]; 28.9 µM (active) with CD38, CD38 (gene 952); 23.2 µM (active) with CD40, CD40 (gene 958); 20 µM (active) in the assay with CD69, CD69 (gene 969); 27.5 µM (active) in assay [6]. The AC50 was 12.6 µM (active) in [8], 20 µM (active) in assay [9] and 16.7 µM (active) in [11].
Turning to `CC(C)CCCCCCCOC(=O)CCCCC(=O)OCCCCCCCC(C)C`, the outcome was “inactive” in assay [1]; “inactive” in [2]; “inactive” in assay [3]; “inactive” in assay [4]; “inactive” in assay [5]; “inactive” in the assay with CD38, CD38 (gene 952). In addition, the outcome with CD40, CD40 (gene 958) was “inactive”; in the assay with CD69, CD69 (gene 969), “inactive”; in assay [6], “inactive”; in assay [12] it was “inactive”; in [7], “inactive”; in [8], “inactive”. The outcome in [9] and in [11] was inactive.
On to `CCCCC(CC)COC(=O)c1ccc(C(=O)OCC(CC)CCCC)cc1` (configuration not stated), for which the outcome in [1] was “inactive”; in assay [2] it was “inactive”; in assay [3], “inactive”; in [4], “inactive”; in assay [5], “inactive”; with CD38, CD38 (gene 952) it was “inactive”. For the same molecule, the outcome with CD40, CD40 (gene 958) is “inactive”; with CD69, CD69 (gene 969) it was “inactive”; in assay [6] it was “inactive”; in [12], “inactive”; in [7], “inactive”; in assay [8], “inactive”. Further, the result in assay [11] was inactive.
For the molecule `CC(C)CCCCCCOC(=O)c1ccc(C(=O)OCCCCCCC(C)C)c(C(=O)OCCCCCCC(C)C)c1`, the outcome in assay [1] was “inactive”; in assay [2], “inactive”; in assay [3], “inactive”; in assay [4], “inactive”; in assay [5] it was “inactive”; in the assay with CD38, CD38 (gene 952), “inactive”. Also, the outcome was “inactive” with CD40, CD40 (gene 958); “inactive” with CD69, CD69 (gene 969); “inactive” in assay [6]; “inactive” in [12]; “inactive” in assay [7]; “inactive” in [8]. The result in [9] and in assay [11] was inactive.
On to `CCC(C)(C)C(=O)O[C@H]1C[C@@H](C)C=C2C=C[C@H](C)[C@H](CC[C@@H]3C[C@@H](O)CC(=O)O3)[C@H]21`, for which the result in assay [1], in assay [3] and in assay [7] was inactive. Moreover, the AC50 in [2] is 35 µM (active); in assay [4] it was 0.363 µM (active); in [5] it was 25.4 µM (active); with CD38, CD38 (gene 952), 24.9 µM (active); with CD40, CD40 (gene 958), 3.99 µM (active); in assay [6], 20 µM (active). Also, the AC50 in [12] was 0.149 µM (active); in assay [8], 25.1 µM (active); in assay [9] it was 0.149 µM (active); in assay [10], 6.31 µM (active); in assay [11] it was 1.32 µM (active).
As to `CC(C)CCO`, the outcome was “inactive” in [1]; “inactive” in assay [2]; “inactive” in assay [3]; “inactive” in assay [4]; “inactive” in assay [5]; “inactive” with CD38, CD38 (gene 952). Moreover, the outcome with CD40, CD40 (gene 958) is “inactive”; with CD69, CD69 (gene 969), “inactive”; in assay [6], “inactive”; in [12], “inactive”; in assay [7] it was “inactive”; in assay [8] it was “inactive”. Besides, the result in assay [9] and in [11] was inactive.
